These results are taken from PubChem BioAssay (NCATS).

The target in assay [1] is Lysosomal acid glucosylceramidase (Homo sapiens) (UniProt P04062). The experiment in a line: Glucocerebrosidase-p2 (AID 348; in the data active = potency below about 10 µM; note: potency is the fitted concentration of half-maximal effect). Particulars: purified GBA, blue fluorogenic substrate, 40 min. In a few lines:
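Compounds titrated from 0.6 nM upwards against 0.2 nM enzyme in pH 5.9 citric acid/KH2PO4, taurocholate, tween-20; blue fluorogenic substrate 80 uM, 40 min room temperature, stopped and read Ex 365/Em 440 for AC50.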

Assay [2] is described as follows: AP1 Signaling Pathway (AID 357).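 Note: ME-180 reporter cells stimulated with EGF at its EC50 level; % is set by controls: 0 for no effect and ±100 for the full control effect.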 Conditions: ME-180 AP-1-bla reporter, EGF-induced, beta-lactamase ratio, 5 h; at 7.69 µM (top of the series) unless noted. Put shortly: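 Modulation of EGF-driven AP-1 transcription was assessed with a beta-lactamase reporter in ME-180 cells. Compound and EC50 EGF were co-incubated 5 hours at 37 °C before 2.5-hour CCF4 loading at room temperature and dual-emission reading.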

The target in assay [3] is Cytochrome P450 1A2 (Homo sapiens) (UniProt P05177). The experiment in a line: p450-cyp1a2 (AID 410; calls by dose curve; note: potency is the fitted concentration of half-maximal effect;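 for activity change, negative = inhibition: -100% = full effect of reference inhibitor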). Particulars: recombinant CYP1A2, luciferin-ME demethylation, luminescence; series mostly up to 57 µM. Put shortly: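 Luminescent readout of luciferin formed from Luciferin-ME by human CYP1A2; data normalized against complete inhibition by 57 uM furafylline. Enzyme 20nM, substrate 100uM at Km, 100mM KPO4 buffer, 60 min reaction at room temperature.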
Chain of Cytochrome P450 1A2 (Homo sapiens) (P05177 whole entry, looked up): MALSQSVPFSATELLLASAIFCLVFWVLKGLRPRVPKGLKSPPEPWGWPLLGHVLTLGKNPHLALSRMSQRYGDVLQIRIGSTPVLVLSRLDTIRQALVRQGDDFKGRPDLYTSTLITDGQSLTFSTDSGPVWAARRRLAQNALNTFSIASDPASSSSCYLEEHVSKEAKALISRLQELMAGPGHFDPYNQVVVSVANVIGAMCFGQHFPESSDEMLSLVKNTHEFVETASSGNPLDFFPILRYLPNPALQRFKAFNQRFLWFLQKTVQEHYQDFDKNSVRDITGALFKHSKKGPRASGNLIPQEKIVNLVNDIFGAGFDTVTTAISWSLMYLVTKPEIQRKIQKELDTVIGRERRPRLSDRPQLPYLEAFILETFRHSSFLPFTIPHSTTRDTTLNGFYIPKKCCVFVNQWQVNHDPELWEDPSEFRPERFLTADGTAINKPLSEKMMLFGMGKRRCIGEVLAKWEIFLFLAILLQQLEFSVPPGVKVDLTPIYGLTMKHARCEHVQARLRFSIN

Assay [4] is described as follows: Stat Signaling Pathway (AID 446).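 Note: ME-180 cervical cancer cells given 40 pM IL-6 alongside compound; SIE-controlled beta-lactamase reporter measured as 460/530 nm FRET emission ratio; % is set by controls: 0 for no effect and ±100 for the full control effect.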 Particulars: ME-180 SIE beta-lactamase reporter, IL-6 stimulated, 5 h; at 7.69 µM (top of the series) unless noted. In a few lines: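 ME-180 SIE-bla cells; overnight plating; cpd + IL-6 40 pM, 5 h, 37 C; LiveBLAzer 2.5 h RT; 460/530 nm emission ratio. Normalized to 300 pM IL-6 and 125 nM JAK inhibitor controls.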
Assay [5] concerns the target Glucocorticoid receptor (Homo sapiens) (UniProt P04150). Nature of the assay: GR-EFC Redistribution (AID 451; calls by dose curve; note: potency is the fitted concentration of half-maximal effect). Conditions: CHO-K1 GR-EFC translocation, beta-gal luminescence, 2 h. In a few lines:
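CHO-K1 cells expressing nuclear EA and GR-ED fragments of b-gal; compounds titrated up to 46 uM final, 2 h at 37 C. GR nuclear translocation read as complemented b-gal luminescence after 1 h RT detection.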

Assay [6] concerns the target Mitogen-activated protein kinase 10 (Mus musculus) (UniProt Q61831). Nature of the assay: JNK3 AlphaScreen Assay (AID 530).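 Note: kinase came from lysate of stimulated human HepG2 cells; signal reports phosphorylation of biotinylated GST-cJun 1-79 at Ser73 with 10 µM ATP; % is set by controls: 0 for no effect and ±100 for the full control effect.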 Particulars: JNK3 lysate, c-Jun phosphorylation; series mostly up to 57.1 µM. Put shortly: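 Pre-activated (IL-1β/TNFα) JNK3 in HepG2 lysates phosphorylates biotin-GST-cJun(1-79), 10 uM ATP; anti-phospho-cJun(Ser73) AlphaScreen read at room temperature, pH 7.6 Tris buffer. Compounds pre-incubated 15 min as titrations.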
On the technique in general: Bead proximity is the source of the signal in Alpha formats.

The target of assay [7] is 3',5'-cyclic-AMP phosphodiesterase 4B (Homo sapiens) (UniProt Q07343). Nature of the assay: qHTS Assay for Inhibitors of PDE-IV (AID 607; active = well fitted activation curve with a large enough effect in the main read-out, with a control signal flat, not every such curve was filed as active; note: % of control where 0% means no effect). Particulars: HEK293 ACTOne CNG channel cells, membrane potential fluorescence; series mostly up to 22.9 µM. Put shortly: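 ACTOne HEK293 cells carry a modified cAMP-gated CNG channel and express endogenous PDE4; plated 1000 cells/well, compounds up to 22.9 uM final. Membrane-potential dye fluorescence (ex 535/em 590) was read; parental cells received 10 uM forskolin + 100 uM RO 20-1724.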
Chain of 3',5'-cyclic-AMP phosphodiesterase 4B (Homo sapiens) (Q07343 whole entry, looked up): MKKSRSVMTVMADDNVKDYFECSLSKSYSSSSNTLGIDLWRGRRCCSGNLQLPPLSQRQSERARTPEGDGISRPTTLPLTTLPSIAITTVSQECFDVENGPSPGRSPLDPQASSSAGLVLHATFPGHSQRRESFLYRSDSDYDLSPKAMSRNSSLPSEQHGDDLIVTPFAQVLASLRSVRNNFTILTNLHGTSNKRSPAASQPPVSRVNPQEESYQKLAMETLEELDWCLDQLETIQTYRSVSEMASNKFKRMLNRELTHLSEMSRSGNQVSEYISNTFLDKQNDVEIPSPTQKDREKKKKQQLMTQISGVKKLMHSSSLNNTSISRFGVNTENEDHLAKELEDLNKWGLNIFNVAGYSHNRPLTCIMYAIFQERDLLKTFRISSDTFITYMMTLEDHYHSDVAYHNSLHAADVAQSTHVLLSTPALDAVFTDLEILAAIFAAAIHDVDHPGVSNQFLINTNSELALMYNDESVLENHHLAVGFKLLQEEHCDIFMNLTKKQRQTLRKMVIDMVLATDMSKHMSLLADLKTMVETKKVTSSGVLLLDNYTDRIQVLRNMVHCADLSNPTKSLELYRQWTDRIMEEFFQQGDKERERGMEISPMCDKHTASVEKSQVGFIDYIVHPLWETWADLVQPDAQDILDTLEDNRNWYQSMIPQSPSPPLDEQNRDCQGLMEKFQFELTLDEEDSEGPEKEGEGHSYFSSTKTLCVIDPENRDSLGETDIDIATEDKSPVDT
Background: qHTS replaces the single test concentration by a dilution series.

Assay [8] concerns the target Cytochrome P450 3A4 (Homo sapiens) (UniProt P08684). The experiment in a line: qHTS Assay for Activators of Cytochrome P450 3A4 (AID 885; active = well fitted curve in the direction sought with a large enough effect; an effect the other way counts as inactive or inconclusive; note: nearly all actives have a fitted effect of over 65% in size). Conditions: recombinant CYP3A4, Luciferin-PPXE luminescence, 60 min; series mostly up to 57.1 µM. In a few lines: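 20nM CYP3A4 + 25uM Luciferin-PPXE (=KM), 200mM KPO4; cpd 10 min RT; NADPH regen, 60 min RT; stop w/ detection buffer, 20 min; luminescence. Normalized to 57 uM ketoconazole.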

Assay [9] is described as follows: qHTS Assay for Lipid Storage Modulators (AID 1519; calls by dose curve; note: potency is the fitted concentration of half-maximal effect). Particulars: Drosophila S3 cells, BODIPY lipid droplet/cell ratio, laser cytometry, cells loaded with oleic acid; for activity change, negative = inhibition: at 57.5 µM (top of the series). In a few lines: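 Cells seeded at 5,000 per well were treated with compounds over a concentration series and loaded with oleic acid (400 uM, as added). Lipid droplet fluorescence (488 nm excitation, 500-530 nm channel) was read by laser-scanning cytometry and normalized to 20 uM Triacsin C.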

A short description of assay [10]: NFAT Signaling Pathway (AID 444).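 Note: carbachol stimulus at about its EC50 of 1 µM final; % is set by controls: 0 for no effect and ±100 for the full control effect.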 Conditions: Jurkat NFAT-bla M1, carbachol, beta-lactamase ratio, 5 h; at 7.69 µM (top of the series) unless noted. In a few lines: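 Jurkat cells with NFAT-driven β-lactamase reporter and co-expressed M1 receptor, stimulated with carbachol (final 1 uM, ~EC50), compound titration, 5 h at 37 °C. CCF4 loaded 1 h at RT; 460/530 nm ratio gave %activity and AC50.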

Assay [11] addresses Cytochrome P450 3A4 (Homo sapiens) (UniProt P08684). The experiment in a line: qHTS Assay for Inhibitors and Substrates of Cytochrome P450 3A4 (AID 884; active = well fitted curve in the direction sought with a large enough effect; an effect the other way counts as inactive or inconclusive; note: potency is the fitted concentration of half-maximal effect; nearly all actives have a fitted effect of over 50% in size). Particulars: recombinant CYP3A4, Luciferin-PPXE luminescence; series mostly up to 57.1 µM. In a few lines:
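20 nM human CYP3A4 with 25 uM Luciferin-PPXE (at KM) in 200 mM KPO4, preincubated 10 min with compound; NADPH regeneration started a 60 min RT reaction. Luciferin detected by luminescence, normalized to 57 uM ketoconazole as full inhibition.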

Assay [12] concerns the target Cytochrome P450 2D6 (Homo sapiens) (UniProt P10635). Nature of the assay: qHTS Assay for Inhibitors and Substrates of Cytochrome P450 2D6 (AID 891; active = well fitted curve in the direction sought with a large enough effect; an effect the other way counts as inactive or inconclusive; note: potency is the fitted concentration of half-maximal effect; nearly all actives have a fitted effect of over 60% in size). Particulars: recombinant CYP2D6, luciferin-ME EGE luminescence; series mostly up to 57.1 µM. In a few lines:
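Human CYP2D6 (5 nM) with 30 uM Luciferin-ME EGE (at Km) in 100 mM KPO4, compound preincubated 10 min, then NADPH regeneration system for 60 min at room temperature. Luciferin read by luminescence; normalized to 1.43 uM quinidine.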

Assay [13] in a line: Confirmation and Secondary Assay for Modulators of Hemoglobin Beta Chain Splicing at IVS2 654 locus (AID 910; active = well fitted curve in the direction sought with a large enough effect; an effect the other way counts as inactive or inconclusive;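 note: HeLa cells stably carrying EGFP split by mutant beta-globin IVS2-654 intron; % of control where 0% means no effect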). Conditions: HeLa EGFP-654 splicing reporter, GFP fluorescence, 48 h; series mostly up to 38.3 µM. Put shortly: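 HeLa cells stably expressing EGFP interrupted by β-globin IVS2-654 intron, seeded overnight in Opti-MEM/2% FCS, then treated 2 days at 37 °C. Restored splicing read as total peak GFP intensity per well by laser scanning cytometry (488 nm excitation, 500–520 nm emission); 500 nM antisense PNA as control.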

Assay [14] can be described thus: Confirmation and Secondary Assay for Modulators of Hemoglobin Beta Chain Splicing at IVS2 705 locus (AID 930; active = well fitted curve in the direction sought with a large enough effect; an effect the other way counts as inactive or inconclusive;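 note: HeLa cells stably expressing the EGFP-705 splicing reporter; GFP fluorescence per well restored by corrected splicing of the IVS2-705 intron in EGFP; % of control where 0% means no effect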). Conditions: HeLa EGFP-705 splicing reporter, GFP fluorescence, 48 h; series mostly up to 38.3 µM. In a few lines:
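HeLa IVS2-705 EGFP reporter cells, 500/well, compound 2 d at 37C; correct splicing yields fluorescent EGFP. Control: 500 nM antisense PNA. Read-out: total peak GFP intensity.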

Assay [15] has as its target Ubiquitin carboxyl-terminal hydrolase 1 (Homo sapiens) (UniProt O94782). Nature of the assay: Inhibitors of USP1/UAF1: Pilot qHTS (AID 504865; active = well fitted curve in the direction sought with a large enough effect; an effect the other way counts as inactive or inconclusive; note: potency is the fitted concentration of half-maximal effect; nearly all actives have a fitted effect of over 35% in size). Particulars: purified USP1/UAF1, Ub-rhodamine cleavage fluorescence; series mostly up to 54.9 µM. In a few lines:
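Kinetic fluorescence assay: 1nM USP1/UAF1, 15 min compound preincubation, then 150nM Ub-Rho; 480/540 nm.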

Assay [16] can be described thus: qHTS Assay for Identification of Small Molecule Agonists for Hypoxia Response Element Signaling Pathway (AID 914; active = well fitted activation curve with a large enough effect in the signal ratio, with a control signal flat, not every such curve was filed as active; the % refers to the signal ratio; note: % of control where 0% means no effect). Particulars: ME-180 (cervical carcinoma) HRE-bla reporter, beta-lactamase ratio, CoCl2, 17 h; activation: stronger effect = higher value. Put shortly:
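HRE-bla ME-180 assay for agonist-like enhancement of an EC50 CoCl2 stimulus: 17 h at 37 degrees Celsius, CCF4 for 2.5 h, ratiometric 460/530 nm signal converted to %Activity and fitted to AC50.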

Assay [17] has as its target Glucocorticoid receptor (Homo sapiens) (UniProt P04150). The experiment in a line: GR-GFP Redistribution (AID 450;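 active = compounds whose dose series gives a full or clear partial fitted curve of increased nuclear translocation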; note: potency is the fitted concentration of half-maximal effect). Conditions: U2OS GR-GFP nuclear translocation, laser cytometry, 2 h.
Assay [18] concerns the target Cytochrome P450 2C19 (Homo sapiens) (UniProt P33261). The experiment in a line: qHTS Assay for Inhibitors and Substrates of Cytochrome P450 2C19 (AID 899; active = well fitted curve in the direction sought with a large enough effect; an effect the other way counts as inactive or inconclusive; note: potency is the fitted concentration of half-maximal effect; nearly all actives have a fitted effect of over 60% in size). Particulars: recombinant CYP2C19, luciferin-H EGE luminescence; series mostly up to 57.1 µM. Put shortly:
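5 nM human CYP2C19 with 10uM Luciferin-H EGE (at KM) in 50mM KPO4, compound preincubated 10 min at 37C, then NADPH regeneration for 60 min at 37C. Luciferin read by luminescence after detection reagent; normalized to 57uM ketoconazole as full inhibition.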

Where [19] appears, read: measured here: cell count channel max response.
Setting [20] is: measured here: lipid channel max response.

Inconclusive results are not listed. Active and inactive are the calls of the source. Unless noted, calls come from the whole dose curve; as a rule, active = well fitted curve in either direction with a large enough effect (not every such curve was filed as active); inconclusive = small, poorly fitted or top-dose-only effect, or another doubt; inactive = flat fitted curve, though single readings scatter.

Chain of Cytochrome P450 3A4 (Homo sapiens) (P08684 whole entry, looked up): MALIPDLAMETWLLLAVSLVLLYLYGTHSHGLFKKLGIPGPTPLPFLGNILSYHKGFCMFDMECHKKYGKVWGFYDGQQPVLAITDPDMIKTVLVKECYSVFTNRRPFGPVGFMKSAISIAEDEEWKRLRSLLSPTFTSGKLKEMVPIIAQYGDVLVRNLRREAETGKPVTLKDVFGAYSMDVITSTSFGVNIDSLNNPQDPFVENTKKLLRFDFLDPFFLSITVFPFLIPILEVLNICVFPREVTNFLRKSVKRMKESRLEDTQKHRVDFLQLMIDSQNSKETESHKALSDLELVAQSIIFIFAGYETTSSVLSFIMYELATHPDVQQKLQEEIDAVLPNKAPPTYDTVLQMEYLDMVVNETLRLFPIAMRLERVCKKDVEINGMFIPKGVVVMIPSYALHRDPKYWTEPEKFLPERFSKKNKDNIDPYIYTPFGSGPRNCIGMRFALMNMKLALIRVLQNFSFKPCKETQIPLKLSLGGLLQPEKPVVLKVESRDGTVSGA
Chain of Glucocorticoid receptor (Homo sapiens) (P04150 whole entry, looked up, the tested form may be a part): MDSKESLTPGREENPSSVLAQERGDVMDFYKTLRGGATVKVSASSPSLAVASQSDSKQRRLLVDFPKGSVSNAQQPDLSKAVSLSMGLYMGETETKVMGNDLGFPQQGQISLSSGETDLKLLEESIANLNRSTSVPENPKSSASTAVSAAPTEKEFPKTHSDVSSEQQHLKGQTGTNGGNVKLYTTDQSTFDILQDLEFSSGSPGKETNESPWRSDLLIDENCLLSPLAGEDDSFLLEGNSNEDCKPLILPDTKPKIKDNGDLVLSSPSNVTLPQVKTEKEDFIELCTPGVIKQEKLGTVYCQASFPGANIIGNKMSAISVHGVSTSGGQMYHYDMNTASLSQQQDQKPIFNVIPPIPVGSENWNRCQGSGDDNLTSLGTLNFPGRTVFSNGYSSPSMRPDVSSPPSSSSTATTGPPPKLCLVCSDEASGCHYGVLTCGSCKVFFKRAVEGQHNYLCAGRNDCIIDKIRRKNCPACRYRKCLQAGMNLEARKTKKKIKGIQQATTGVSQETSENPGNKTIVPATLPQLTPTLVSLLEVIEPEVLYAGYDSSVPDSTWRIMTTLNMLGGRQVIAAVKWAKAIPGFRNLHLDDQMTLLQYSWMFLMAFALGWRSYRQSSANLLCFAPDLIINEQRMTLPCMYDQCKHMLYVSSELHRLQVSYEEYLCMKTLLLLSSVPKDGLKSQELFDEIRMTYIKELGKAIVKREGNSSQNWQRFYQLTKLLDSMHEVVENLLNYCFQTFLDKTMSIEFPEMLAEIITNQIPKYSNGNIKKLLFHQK
Chain of Lysosomal acid glucosylceramidase (Homo sapiens) (P04062 whole entry, looked up): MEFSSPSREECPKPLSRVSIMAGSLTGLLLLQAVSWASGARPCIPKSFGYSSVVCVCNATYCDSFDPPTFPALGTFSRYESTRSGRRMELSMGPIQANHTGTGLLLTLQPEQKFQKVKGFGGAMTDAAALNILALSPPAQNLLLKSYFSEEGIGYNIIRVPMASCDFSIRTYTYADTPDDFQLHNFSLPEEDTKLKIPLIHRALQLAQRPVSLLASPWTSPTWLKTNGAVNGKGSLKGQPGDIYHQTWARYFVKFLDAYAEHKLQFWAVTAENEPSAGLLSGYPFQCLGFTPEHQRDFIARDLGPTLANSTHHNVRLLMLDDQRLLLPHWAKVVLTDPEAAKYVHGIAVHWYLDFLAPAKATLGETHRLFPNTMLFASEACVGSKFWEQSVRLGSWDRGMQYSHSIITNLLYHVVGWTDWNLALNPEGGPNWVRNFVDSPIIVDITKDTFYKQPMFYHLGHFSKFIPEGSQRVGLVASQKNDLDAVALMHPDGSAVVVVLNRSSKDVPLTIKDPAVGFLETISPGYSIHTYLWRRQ
Chain of Cytochrome P450 2D6 (Homo sapiens) (P10635 whole entry, looked up): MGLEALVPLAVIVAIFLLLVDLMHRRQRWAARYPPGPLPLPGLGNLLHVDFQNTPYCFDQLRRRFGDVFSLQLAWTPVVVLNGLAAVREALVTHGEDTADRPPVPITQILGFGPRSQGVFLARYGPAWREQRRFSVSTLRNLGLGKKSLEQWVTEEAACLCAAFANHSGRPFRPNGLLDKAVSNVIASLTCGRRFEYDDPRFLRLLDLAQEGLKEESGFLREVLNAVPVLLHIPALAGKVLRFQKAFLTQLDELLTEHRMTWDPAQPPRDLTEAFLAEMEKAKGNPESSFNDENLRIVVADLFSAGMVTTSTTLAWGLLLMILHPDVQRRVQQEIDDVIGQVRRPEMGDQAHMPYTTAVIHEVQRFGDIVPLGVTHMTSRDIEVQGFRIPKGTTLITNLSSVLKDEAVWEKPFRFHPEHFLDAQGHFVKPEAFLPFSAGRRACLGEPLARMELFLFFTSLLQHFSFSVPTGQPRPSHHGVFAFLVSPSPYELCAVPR
Chain of Ubiquitin carboxyl-terminal hydrolase 1 (Homo sapiens) (O94782 whole entry, looked up): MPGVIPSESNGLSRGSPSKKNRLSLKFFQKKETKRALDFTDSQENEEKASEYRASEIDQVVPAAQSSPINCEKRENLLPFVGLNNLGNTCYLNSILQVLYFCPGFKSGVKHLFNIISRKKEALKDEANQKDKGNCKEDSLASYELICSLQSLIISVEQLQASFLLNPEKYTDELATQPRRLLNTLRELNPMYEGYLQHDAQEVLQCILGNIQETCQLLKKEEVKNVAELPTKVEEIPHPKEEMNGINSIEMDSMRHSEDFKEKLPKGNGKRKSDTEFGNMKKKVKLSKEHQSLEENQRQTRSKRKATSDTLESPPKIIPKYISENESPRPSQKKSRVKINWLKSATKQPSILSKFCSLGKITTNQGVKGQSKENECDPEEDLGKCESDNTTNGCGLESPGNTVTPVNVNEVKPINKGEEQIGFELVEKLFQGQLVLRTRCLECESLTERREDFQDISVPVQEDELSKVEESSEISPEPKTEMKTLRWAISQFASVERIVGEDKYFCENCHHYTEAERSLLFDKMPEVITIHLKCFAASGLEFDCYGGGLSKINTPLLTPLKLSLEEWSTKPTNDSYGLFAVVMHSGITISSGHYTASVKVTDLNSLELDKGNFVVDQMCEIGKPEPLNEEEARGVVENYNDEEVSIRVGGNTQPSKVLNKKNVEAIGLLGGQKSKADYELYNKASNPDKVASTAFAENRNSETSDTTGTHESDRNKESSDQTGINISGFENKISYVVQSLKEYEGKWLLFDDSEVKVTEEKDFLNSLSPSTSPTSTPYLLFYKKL
Chain of Cytochrome P450 2C19 (Homo sapiens) (P33261 whole entry, looked up): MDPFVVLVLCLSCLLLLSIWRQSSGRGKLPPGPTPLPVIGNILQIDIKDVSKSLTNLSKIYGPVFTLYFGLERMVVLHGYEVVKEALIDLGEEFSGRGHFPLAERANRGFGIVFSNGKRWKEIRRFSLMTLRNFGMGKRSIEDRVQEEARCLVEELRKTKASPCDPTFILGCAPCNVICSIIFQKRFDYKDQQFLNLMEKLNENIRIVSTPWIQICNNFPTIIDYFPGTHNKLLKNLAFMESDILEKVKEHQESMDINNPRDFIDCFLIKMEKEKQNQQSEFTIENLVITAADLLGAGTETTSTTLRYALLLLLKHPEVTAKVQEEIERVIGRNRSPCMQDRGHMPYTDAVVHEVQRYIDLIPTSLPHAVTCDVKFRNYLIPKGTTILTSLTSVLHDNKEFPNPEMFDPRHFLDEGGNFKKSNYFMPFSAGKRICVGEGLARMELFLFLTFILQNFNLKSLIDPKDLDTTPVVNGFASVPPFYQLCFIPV

Turning to `COc1ccccc1CN1CC[C@@]2(CCCN(S(=O)(=O)c3ccccc3)C2)C1`, the Potency in assay [1] is > 11.4 µM (inactive); in [3], 25.1 µM (active); in assay [5] it was > 46 µM (inactive). For the same molecule, the activity change, negative = inhibition in [2] is 7.37% (inactive); in assay [9] it was 6.22% (inactive). Besides, the activity, negative = inhibition in [4] is 8.35% (inactive). For the same molecule, the Potency result in [6], in assay [7] and in [8] was “inactive” in each case. Moreover, the max response in [9] (setting [19]) turned out to be 0.611%; in assay [9] (setting [20]), 10.2%.
In the case of `COc1ccccc1-c1nccc(NCc2cccc(C)c2)n1`, the Potency in [1] is > 11.4 µM (inactive); in [3], 0.631 µM (active); in assay [5], > 46 µM (inactive); in assay [11] it was 6.31 µM (active); in assay [12], 1.58 µM (active); in [15] it was 22.4 µM (active). In addition, the activity change, negative = inhibition in assay [2] is -2.08% (inactive); in [10], -5.48% (inactive); in assay [9], -4.4% (inactive). The Potency result in [6], in assay [8] and in assay [13] was “inactive” throughout. The result in assay [14] was inactive. Further, the figures for the max response in assay [9] (setting [19]) and in assay [9] (setting [20]) were -19.8% and -23.8%, respectively.
Turning to `CS(=O)(=O)N1CCC[C@@]2(CCN(C(c3ccccc3)c3ccccc3)C2)C1`, the Potency in [1] is > 11.4 µM (inactive); in assay [3] it was 25.1 µM (active); in assay [5], > 46 µM (inactive); in assay [12] it was 3.98 µM (active); in assay [9], 7.94 µM (active). Besides, the activity change, negative = inhibition in [2] was 5.41% (inactive); in assay [10], -7.94% (inactive). Further, the activity, negative = inhibition in assay [4] is 1.66% (inactive). Also, the Potency entry in assay [6], in assay [7] and in assay [8] was “inactive” each time. Besides, the max response in assay [9] (setting [19]) was -26.7%; in assay [9] (setting [20]) it was -82.6%.
`O=C(c1cc(C(F)(F)F)cc(C(F)(F)F)c1)N1CCC2(CC1)CCN(c1ncccn1)CC2`: the values for the Potency in assay [1] and in assay [5] were > 11.4 µM (inactive) and > 46 µM (inactive), respectively. Moreover, the values for the activity change, negative = inhibition in [2], in assay [10] and in [9] were -11.6% (inactive), 28.8% (inactive) and 3.41% (inactive), respectively. In addition, the Potency entry in assay [3], in assay [6] and in assay [7] was “inactive” throughout. In [4], the activity, negative = inhibition is -7.73% (inactive). Also, the activation in assay [16] is 1.37% (inactive). The max response was found to be 13.8% in assay [9] (setting [19]) and 23.2% in assay [9] (setting [20]).
With `COc1ccc(NC(=O)N2CCCC3(CCN(C(=O)c4cc(C(F)(F)F)cc(C(F)(F)F)c4)CC3)C2)cc1`, the Potency in [1] is > 11.4 µM (inactive); in assay [5], > 46 µM (inactive). Moreover, the activity change, negative = inhibition in assay [2] is -9.5% (inactive); in assay [10], 12.1% (inactive); in [9] it was 6.29% (inactive). The Potency result in assay [3], in [6], in assay [7] and in assay [8] was “inactive” throughout. In assay [4], the activity, negative = inhibition was -15.1% (inactive). Moreover, the max response in assay [9] (setting [19]) was 9.63%; in [9] (setting [20]) it was 18.5%.
Turning to `c1ccc2c(Nc3ccncc3)nc(-c3ccc4c(c3)OCO4)nc2c1`, the Potency in assay [1] is 2.47 µM (active); in assay [3], 1.26 µM (active); in assay [17], > 46 µM (inactive); in assay [5], > 46 µM (inactive); in [11], 0.501 µM (active); in assay [18], 3.98 µM (active). Also, in [15], the Potency is 39.8 µM (active). Moreover, the activity change, negative = inhibition in assay [2] is 4.72% (inactive); in assay [9], -19.5% (inactive). Further, the activity, negative = inhibition in assay [4] was -10.5% (inactive). Moreover, the Potency result in assay [6], in assay [8] and in [13] was “inactive” each time. Besides, the activation in assay [16] was -1.29% (inactive). The result in assay [14] was inactive. The values for the max response in assay [9] (setting [19]) and in assay [9] (setting [20]) were 5.68% and -11.9%, respectively.
